Columns and labels:
[1] = molecular target: T1, Ephrin type-B receptor 2 (Homo sapiens) (UniProt P29323); conditions: at 1 µM
T1 sequence (whole entry): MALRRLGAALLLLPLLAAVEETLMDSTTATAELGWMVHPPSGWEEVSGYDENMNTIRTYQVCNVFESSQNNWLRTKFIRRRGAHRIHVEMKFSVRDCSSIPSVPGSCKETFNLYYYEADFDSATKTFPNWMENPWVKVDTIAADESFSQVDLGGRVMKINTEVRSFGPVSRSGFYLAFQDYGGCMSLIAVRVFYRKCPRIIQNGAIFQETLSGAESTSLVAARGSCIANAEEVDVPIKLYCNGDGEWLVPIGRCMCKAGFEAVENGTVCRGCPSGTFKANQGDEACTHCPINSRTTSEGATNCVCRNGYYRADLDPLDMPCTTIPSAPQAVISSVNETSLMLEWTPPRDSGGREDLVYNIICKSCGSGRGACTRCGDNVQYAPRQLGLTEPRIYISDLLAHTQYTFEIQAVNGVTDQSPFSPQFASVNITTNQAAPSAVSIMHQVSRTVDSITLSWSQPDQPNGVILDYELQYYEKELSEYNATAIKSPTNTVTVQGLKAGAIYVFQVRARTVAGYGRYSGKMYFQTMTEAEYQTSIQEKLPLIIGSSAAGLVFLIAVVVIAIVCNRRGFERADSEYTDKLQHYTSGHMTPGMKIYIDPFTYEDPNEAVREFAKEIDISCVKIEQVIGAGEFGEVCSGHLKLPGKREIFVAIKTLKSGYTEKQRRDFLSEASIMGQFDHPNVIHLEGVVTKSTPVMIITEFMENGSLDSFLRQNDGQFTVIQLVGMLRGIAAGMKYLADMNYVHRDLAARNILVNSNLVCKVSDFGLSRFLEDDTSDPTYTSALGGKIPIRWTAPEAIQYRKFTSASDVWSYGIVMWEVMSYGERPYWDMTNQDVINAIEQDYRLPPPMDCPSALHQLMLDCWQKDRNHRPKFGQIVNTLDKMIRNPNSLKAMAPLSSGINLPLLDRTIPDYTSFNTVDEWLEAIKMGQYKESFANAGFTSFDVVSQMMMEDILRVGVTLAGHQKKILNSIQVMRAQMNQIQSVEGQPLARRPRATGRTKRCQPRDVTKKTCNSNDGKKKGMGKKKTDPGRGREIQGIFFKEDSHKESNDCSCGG

[2] = molecular target: T2, Ephrin type-B receptor 3 (Homo sapiens) (UniProt P54753); conditions: at 0.1 µM
T2 sequence (whole entry): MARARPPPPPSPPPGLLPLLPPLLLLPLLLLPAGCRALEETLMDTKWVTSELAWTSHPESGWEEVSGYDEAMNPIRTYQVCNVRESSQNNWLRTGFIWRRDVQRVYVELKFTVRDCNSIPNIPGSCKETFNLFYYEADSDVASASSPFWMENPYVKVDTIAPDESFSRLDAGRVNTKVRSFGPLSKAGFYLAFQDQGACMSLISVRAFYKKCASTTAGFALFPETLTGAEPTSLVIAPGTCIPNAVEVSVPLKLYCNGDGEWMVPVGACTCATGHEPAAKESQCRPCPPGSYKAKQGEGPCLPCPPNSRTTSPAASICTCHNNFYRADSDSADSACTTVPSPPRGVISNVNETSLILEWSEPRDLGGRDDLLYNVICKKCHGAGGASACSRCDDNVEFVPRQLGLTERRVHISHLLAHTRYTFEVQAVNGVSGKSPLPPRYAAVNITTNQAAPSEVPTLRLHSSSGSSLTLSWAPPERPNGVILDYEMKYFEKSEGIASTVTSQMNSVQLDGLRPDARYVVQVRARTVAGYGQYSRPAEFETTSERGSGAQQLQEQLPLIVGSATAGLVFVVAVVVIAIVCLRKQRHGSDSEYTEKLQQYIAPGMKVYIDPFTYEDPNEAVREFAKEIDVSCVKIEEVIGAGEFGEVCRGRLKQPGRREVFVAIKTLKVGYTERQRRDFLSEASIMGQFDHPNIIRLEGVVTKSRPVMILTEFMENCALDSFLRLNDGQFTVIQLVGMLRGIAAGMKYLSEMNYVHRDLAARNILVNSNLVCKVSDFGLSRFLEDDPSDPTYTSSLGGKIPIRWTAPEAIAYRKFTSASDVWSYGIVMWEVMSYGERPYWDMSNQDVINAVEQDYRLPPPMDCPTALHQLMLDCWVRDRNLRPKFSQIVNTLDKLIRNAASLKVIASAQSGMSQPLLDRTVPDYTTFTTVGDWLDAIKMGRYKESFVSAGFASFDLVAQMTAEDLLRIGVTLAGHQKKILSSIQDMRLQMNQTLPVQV

[3] = molecular target: T2, Ephrin type-B receptor 3 (Homo sapiens); conditions: at 1 µM
[4] = molecular target: T3, Ephrin type-B receptor 4 (Homo sapiens) (UniProt P54760); conditions: at 0.1 µM
T3 sequence (whole entry): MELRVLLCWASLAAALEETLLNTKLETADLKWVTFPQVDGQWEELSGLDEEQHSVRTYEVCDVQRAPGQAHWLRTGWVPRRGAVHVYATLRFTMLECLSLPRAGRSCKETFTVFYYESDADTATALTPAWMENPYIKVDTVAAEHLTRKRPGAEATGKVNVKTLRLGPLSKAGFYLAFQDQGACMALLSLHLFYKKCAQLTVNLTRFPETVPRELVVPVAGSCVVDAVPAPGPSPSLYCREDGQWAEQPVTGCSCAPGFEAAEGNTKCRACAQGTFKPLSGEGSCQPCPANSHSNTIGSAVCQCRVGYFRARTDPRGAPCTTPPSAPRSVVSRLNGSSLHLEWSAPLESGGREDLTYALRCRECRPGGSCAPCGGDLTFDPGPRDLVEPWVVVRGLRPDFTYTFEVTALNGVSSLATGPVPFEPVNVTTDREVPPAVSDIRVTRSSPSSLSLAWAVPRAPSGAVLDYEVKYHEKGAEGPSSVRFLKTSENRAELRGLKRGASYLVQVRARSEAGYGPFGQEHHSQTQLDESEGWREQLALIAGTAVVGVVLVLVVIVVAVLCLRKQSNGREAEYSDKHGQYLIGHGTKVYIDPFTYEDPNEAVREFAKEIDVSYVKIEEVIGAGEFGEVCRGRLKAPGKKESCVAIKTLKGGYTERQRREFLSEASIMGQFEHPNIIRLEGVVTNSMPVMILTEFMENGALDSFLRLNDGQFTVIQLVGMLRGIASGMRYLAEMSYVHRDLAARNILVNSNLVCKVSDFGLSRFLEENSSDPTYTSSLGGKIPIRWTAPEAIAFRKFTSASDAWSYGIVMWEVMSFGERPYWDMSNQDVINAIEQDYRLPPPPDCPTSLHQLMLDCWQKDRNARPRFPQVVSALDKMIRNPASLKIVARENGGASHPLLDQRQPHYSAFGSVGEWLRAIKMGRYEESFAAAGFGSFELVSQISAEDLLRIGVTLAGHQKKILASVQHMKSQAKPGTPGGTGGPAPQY

[5] = molecular target: T3, Ephrin type-B receptor 4 (Homo sapiens); conditions: at 1 µM
[6] = molecular target: Receptor tyrosine-protein kinase erbB-2 (Homo sapiens) (UniProt P04626); conditions: at 0.1 µM
[7] = molecular target: Receptor tyrosine-protein kinase erbB-2 (Homo sapiens) (UniProt P04626); conditions: at 1 µM
[8] = molecular target: Receptor tyrosine-protein kinase erbB-4 (Homo sapiens) (UniProt Q15303); conditions: at 0.1 µM
[9] = molecular target: Receptor tyrosine-protein kinase erbB-4 (Homo sapiens) (UniProt Q15303); conditions: at 1 µM
[10] = molecular target: Tyrosine-protein kinase Fer (Homo sapiens) (UniProt P16591); conditions: at 0.1 µM
[11] = molecular target: Tyrosine-protein kinase Fer (Homo sapiens) (UniProt P16591); conditions: at 1 µM
[12] = molecular target: Tyrosine-protein kinase Fes/Fps (Homo sapiens) (UniProt P07332); conditions: at 0.1 µM
[13] = molecular target: Tyrosine-protein kinase Fes/Fps (Homo sapiens) (UniProt P07332); conditions: at 1 µM
[14] = molecular target: Fibroblast growth factor receptor 1 (Homo sapiens) (UniProt P11362); conditions: at 0.1 µM
[15] = molecular target: Fibroblast growth factor receptor 1 (Homo sapiens) (UniProt P11362); conditions: at 1 µM
[16] = molecular target: Fibroblast growth factor receptor 2 (Homo sapiens) (UniProt P21802); conditions: at 0.1 µM
[17] = molecular target: Fibroblast growth factor receptor 2 (Homo sapiens) (UniProt P21802); conditions: at 1 µM
[18] = molecular target: Fibroblast growth factor receptor 3 (Homo sapiens) (UniProt P22607); conditions: at 0.1 µM
[19] = molecular target: Fibroblast growth factor receptor 3 (Homo sapiens) (UniProt P22607); conditions: at 1 µM
[20] = molecular target: Fibroblast growth factor receptor 4 (Homo sapiens) (UniProt P22455); conditions: at 0.1 µM;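 note: values are mean percent inhibition of FGFR4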
Chain of Fibroblast growth factor receptor 4 (Homo sapiens) (P22455 22-802 limits assumed): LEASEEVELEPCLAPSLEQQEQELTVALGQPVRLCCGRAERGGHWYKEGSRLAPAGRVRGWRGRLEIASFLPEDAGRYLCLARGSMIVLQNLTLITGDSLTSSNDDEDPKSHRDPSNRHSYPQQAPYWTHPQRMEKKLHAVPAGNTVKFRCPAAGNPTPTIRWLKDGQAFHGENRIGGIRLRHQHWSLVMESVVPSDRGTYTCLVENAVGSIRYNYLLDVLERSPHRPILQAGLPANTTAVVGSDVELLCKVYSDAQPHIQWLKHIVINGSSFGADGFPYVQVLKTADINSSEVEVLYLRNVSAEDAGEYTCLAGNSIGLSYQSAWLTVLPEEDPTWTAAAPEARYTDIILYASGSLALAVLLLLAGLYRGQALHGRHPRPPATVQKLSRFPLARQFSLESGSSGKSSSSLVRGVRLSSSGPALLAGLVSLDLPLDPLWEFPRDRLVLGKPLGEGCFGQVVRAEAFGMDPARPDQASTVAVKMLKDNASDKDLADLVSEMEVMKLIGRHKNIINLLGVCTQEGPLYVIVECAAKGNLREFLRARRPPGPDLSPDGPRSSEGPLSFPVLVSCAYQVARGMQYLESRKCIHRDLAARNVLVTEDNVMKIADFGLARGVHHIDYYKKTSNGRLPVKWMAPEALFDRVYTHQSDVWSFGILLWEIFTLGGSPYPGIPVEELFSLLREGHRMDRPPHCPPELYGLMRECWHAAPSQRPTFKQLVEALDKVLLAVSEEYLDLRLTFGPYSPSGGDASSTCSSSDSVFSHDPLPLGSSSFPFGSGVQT

Chain of Fibroblast growth factor receptor 1 (Homo sapiens) (P11362 22-822 limits assumed): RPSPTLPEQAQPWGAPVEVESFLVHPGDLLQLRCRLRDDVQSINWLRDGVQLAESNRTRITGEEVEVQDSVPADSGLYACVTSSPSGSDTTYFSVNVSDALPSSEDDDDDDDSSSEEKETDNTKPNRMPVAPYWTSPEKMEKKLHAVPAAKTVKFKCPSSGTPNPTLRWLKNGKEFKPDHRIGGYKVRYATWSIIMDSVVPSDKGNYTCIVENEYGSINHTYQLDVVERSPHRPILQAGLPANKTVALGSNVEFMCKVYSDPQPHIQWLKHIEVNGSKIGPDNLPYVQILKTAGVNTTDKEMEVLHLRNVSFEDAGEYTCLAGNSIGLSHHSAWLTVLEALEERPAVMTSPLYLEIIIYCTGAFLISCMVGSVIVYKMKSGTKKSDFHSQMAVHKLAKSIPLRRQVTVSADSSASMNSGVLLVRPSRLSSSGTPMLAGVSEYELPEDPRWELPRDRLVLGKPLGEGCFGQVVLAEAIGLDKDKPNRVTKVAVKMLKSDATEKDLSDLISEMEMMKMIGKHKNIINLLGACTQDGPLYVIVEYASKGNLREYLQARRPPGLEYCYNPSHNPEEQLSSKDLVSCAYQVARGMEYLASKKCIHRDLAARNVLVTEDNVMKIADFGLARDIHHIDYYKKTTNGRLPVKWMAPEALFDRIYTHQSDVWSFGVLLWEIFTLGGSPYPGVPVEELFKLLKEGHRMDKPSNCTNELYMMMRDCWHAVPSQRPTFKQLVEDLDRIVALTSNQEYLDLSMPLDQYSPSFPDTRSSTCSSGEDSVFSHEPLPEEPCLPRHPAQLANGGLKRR
Chain of Fibroblast growth factor receptor 3 (Homo sapiens) (P22607 23-806 limits assumed): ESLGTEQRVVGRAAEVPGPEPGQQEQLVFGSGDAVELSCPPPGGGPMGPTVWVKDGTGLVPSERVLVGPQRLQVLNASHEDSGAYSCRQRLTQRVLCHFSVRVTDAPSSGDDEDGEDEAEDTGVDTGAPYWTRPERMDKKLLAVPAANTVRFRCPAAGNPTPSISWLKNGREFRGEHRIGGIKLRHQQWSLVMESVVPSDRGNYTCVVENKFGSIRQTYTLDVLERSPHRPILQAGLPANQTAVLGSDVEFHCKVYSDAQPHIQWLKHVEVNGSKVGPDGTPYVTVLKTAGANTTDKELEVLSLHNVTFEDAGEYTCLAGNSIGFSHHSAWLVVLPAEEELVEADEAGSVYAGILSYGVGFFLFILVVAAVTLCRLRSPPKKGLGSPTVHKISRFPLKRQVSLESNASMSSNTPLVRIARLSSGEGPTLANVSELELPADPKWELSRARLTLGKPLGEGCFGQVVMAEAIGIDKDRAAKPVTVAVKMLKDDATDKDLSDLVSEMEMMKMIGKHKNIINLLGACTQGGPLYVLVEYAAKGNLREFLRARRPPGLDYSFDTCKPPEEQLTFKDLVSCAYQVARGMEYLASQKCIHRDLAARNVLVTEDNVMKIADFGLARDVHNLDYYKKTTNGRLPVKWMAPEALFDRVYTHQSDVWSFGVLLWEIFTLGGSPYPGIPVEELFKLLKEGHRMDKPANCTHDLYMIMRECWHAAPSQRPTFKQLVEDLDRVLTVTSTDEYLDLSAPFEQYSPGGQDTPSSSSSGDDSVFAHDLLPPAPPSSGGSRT
Chain of Tyrosine-protein kinase Fes/Fps (Homo sapiens) (P07332 whole entry): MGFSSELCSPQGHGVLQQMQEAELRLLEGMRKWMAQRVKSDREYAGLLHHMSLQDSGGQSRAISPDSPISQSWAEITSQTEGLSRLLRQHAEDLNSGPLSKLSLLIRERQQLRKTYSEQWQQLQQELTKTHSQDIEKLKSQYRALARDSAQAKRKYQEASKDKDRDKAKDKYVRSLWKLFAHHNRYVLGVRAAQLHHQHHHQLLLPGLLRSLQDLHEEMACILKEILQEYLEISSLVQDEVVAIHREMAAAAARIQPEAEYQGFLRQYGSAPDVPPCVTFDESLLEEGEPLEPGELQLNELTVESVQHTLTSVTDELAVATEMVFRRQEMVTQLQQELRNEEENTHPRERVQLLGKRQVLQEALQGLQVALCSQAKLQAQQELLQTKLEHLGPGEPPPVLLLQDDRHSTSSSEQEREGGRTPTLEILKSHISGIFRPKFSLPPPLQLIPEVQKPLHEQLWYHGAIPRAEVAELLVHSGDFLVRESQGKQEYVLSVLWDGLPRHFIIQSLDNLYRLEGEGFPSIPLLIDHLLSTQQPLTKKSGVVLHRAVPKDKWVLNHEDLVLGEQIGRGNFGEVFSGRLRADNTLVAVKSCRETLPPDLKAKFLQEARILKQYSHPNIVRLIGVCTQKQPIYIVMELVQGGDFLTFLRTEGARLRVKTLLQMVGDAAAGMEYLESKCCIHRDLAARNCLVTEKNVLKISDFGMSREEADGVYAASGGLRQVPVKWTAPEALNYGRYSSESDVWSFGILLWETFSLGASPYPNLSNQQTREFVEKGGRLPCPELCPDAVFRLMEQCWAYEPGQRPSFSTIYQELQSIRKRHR
Chain of Receptor tyrosine-protein kinase erbB-2 (Homo sapiens) (P04626 whole entry): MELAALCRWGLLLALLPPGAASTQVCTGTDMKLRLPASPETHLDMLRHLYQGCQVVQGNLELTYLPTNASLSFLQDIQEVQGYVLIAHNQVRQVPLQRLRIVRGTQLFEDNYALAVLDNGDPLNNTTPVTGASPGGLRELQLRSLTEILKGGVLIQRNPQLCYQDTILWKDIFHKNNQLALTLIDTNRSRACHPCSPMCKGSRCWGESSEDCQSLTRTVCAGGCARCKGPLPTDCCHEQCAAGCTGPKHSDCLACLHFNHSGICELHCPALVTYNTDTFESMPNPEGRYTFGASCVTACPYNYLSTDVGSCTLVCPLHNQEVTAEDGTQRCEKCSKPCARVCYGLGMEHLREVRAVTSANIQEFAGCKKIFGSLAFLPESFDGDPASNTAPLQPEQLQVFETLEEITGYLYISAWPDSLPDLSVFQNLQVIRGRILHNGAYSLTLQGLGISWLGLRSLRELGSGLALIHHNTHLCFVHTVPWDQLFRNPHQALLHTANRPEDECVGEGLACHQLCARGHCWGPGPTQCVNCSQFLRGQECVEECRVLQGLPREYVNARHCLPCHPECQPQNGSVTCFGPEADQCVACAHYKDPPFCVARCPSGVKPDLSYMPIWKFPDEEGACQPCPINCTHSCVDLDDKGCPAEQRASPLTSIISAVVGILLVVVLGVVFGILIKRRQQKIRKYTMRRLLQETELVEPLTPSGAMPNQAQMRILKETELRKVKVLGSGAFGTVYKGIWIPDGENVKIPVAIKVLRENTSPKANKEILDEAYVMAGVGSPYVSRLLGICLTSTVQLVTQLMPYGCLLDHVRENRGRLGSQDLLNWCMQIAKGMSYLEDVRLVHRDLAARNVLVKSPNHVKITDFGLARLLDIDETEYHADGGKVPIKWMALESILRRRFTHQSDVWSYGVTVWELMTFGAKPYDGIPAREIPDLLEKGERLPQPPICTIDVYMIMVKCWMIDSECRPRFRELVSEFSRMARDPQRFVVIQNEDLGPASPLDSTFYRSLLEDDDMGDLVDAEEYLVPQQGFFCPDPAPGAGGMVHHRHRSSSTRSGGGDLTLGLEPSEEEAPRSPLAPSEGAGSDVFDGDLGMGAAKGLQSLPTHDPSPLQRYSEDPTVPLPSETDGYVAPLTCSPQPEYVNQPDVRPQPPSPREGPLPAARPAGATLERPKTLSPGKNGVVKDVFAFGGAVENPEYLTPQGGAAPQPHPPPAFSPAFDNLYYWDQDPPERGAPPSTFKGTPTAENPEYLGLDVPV

Compound	inhibition [1] [%]	inhibition [2] [%]	inhibition [3] [%]	inhibition [4] [%]	inhibition [5] [%]	inhibition [6] [%]	inhibition [7] [%]	inhibition [8] [%]	inhibition [9] [%]	inhibition [10] [%]	inhibition [11] [%]	inhibition [12] [%]	inhibition [13] [%]	inhibition [14] [%]	inhibition [15] [%]	inhibition [16] [%]	inhibition [17] [%]	inhibition [18] [%]	inhibition [19] [%]	inhibition [20] [%]
CCn1c(-c2nonc2N)nc2cncc(C(=O)NCCNC)c21	7.7	3.02	3.19	-0.07	0.78	5.03	3.74	10.7	12.2	4.13	3.14	4.48	4.8	2.05	4.72	3.81	5.33	2	5.02	0.72
Cc1cc(O)cc(C)c1/C=C/c1cncc(C(=O)OC(C)(C)C)c1	68	17.4	49.2	24.8	70.4	1.78	2.48	8.1	16.1	4.09	3.02	1.48	2.34	1.91	3.93	1.65	5.08	7.81	7.63	1.4
O=C(Nc1n[nH]c2nnc(-c3cccnc3)cc12)C1CC1	3.72	0.63	2.01	2.37	0.6	-2.7	-0.28	-0.62	1.8	-1.4	0.68	-0.26	-1.66	-0.17	-1.08	-0.85	-0.69	0.05	1.8	2.02
CS(=O)(=O)CCNCc1ccc(-c2ccc3ncnc(Nc4ccc(OCc5ccccc5)cc4)c3c2)o1	7.66	5.28	5.08	3.4	3	15.1	73	84.6	96.6	1.45	0.38	3.93	3.54	6.5	3.85	3.26	4.3	4.56	3.89	1.63
N#Cc1cccc(Nc2ncc(-c3ccccc3)o2)c1	0.63	3.66	1.53	0.33	0.44	2.68	4.17	6.42	9.11	1.76	5.33	0.93	1.79	-4.35	2.95	2.66	7.1	2.72	4.48	-2.65
CC(C)c1ccc(-c2cc(-c3c[nH]nc3-c3ccccn3)ccn2)cc1	5.4	3.79	1.74	0.47	2.78	0.79	-1.43	4.41	6.32	2.22	2.58	0.8	1.23	6.6	1.8	-0.22	3.83	3.55	1.81	0.39
CNC(=O)c1ncccc1Nc1nc(Nc2cc3c(cc2OC)CCCN3C(=O)CN(C)C)nc2[nH]ccc12	9.33	4.77	-0.74	1.64	2.22	3.4	3.24	10.7	20.2	71.3	80.1	44.3	80.6	9.89	3.03	6.69	6.99	7.55	4.61	2.18
CN(c1ccc(NC(=O)NCCN2CCOCC2)cc1)c1ccnc(Nc2ccc(CS(C)(=O)=O)cc2)n1	17.1	3.86	4.14	2.27	3.53	1.62	4.12	6.8	4.94	3.77	20.6	2.04	7.78	1.48	0.91	7.93	14.8	6.19	10.3	1.27
CS(=O)(=O)CCNCc1ccoc1-c1ccc2ncnc(Nc3ccc(OCc4ccccc4)cc3)c2c1	7.96	3.15	2.98	0.88	1.51	3.25	50.9	32.3	79.9	-0.1	1.52	1.6	0.27	-2.87	2.44	-0.37	2.62	2.09	3.53	0.96
COc1cc2c(cc1Nc1nc(Nc3cccc(F)c3C(N)=O)c3cc[nH]c3n1)N(C(=O)CN1CCN(C(C)C)CC1)CC2	3.39	1.98	0.18	1.3	2.98	2.36	3.48	16.9	59.7	8	53.2	14	59.2	11.4	2.78	5.89	0.93	7.88	3.19	1.09
CC1(C)CC(n2cnc(-c3ccc(F)cc3)c2-c2ccnc(N)n2)CC(C)(C)N1	4.85	3.09	1.51	0.27	0.62	-1.2	-3.03	0.19	3.58	3.41	0.17	-0.11	-0.76	6.46	1.68	-0.84	-0.31	1.59	1.55	-1.33
CN(C)CCNC(=O)Nc1ccc(N(C)c2ccnc(Nc3ccc(CS(C)(=O)=O)cc3)n2)cc1	15.1	5.05	1.99	2.45	3.65	0.75	-0.72	8.93	9.37	4.17	12.4	3.36	6.7	27.9	9.1	5.38	8.82	6.17	5.98	1.63
N#Cc1ccc2c(-c3ccnc(NC4CC4)n3)c(-c3ccc(F)cc3)nn2c1	24.5	5.62	4.39	-0.62	2.45	1.97	5	5.5	13.4	-2.41	-0.62	1.05	1.43	-2.46	1.96	1.16	2.21	1.76	1.06	1.18
